This is part of a sample that, as a whole, favours compounds with a hit. Of some 83,000 tested, about 20% had one in any assay.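 96-well plates, one dose, 48 hours. Percent growth reported; active if below 10.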 Unmarked numbers belong to inactive results. Activity calls are given as the source filed them.
tested on: SNB-75 CNS; experiment: NCI-60 one-dose screen, 48 h (100 = growth as untreated, 0 = no growth, -100 = all killed); conditions: 10 µM unless noted
Experimental: Growth inhibition of the SNB-75 human tumor cell line is measured as a screen for anti-cancer activity. Cells are grown in 96 well plates and exposed to the test compound for 48 hours. Compounds are tested at a single concentration, which is 10^-5 M for most compounds. The reported endpoint is percent growth (GI% or GIPRCNT), where numbers from 0 - 100% represent growth inhibition, and numbers from -100% - 0 represent cell death. For example, a value of 40 represents 60% growth inhibition. A value of 0 means no net growth occurred over the course of the experiment. A value of -40 indicates 40% of cells at the beginning of the experiment died by the end of the experiment. A value of -100 means all cells are dead at the end of the experiment.
NCI-60 Human Tumor Cell Lines Screen was performed using the standard one-dose NCI protocol, which is described in more detail at https://dtp.cancer.gov/discovery_development/nci-60/default.htm.
Compounds with GIPRCNT values below 10 were considered active. Activity score was based on GIPRCNT using the following formula: […]
Score is 0 for GIPRCNT values of 100 or above, 50 for GIPRCNT values of 0, and 100 for GIPRCNT values of -100.

Row | Compound | growth
1 | O=C1/C(=C/c2ccc(OCCCOc3ccc(Cl)cc3)cc2)N=C2SCCCN12 | 84.5%
2 | Nc1ccc(S(=O)(=O)O)c2ccc(N=Nc3ccc(N=Nc4ccc(S(=O)(=O)O)cc4)c4ccccc34)c(O)c12 | 76.5%
3 | CC(=O)c1cc(C(=O)c2ccc3c(c2)Sc2ccccc2N3)n2ccccc12 | 13.1%
4 | COc1ccccc1NS(=O)(=O)c1ccc2oc(SC(C)C)nc2c1 | 102%
5 | COc1cc(C=Nc2oc(-c3ccccc3)c(-c3ccccc3)c2C#N)cc(CN2CCCCC2)c1O | 66.6%
6 | Clc1ccc2c(NCCNc3nc(N4CCOCC4)nc4ccccc34)ccnc2c1 | -94.4% (active)
7 | COC(=O)c1cccc(NC(=O)c2ccc(-c3cccc(N)c3)o2)c1 | 93.2%
8 | CCCOc1cc2ccccc2cc1C(=O)Nc1nc(NC)c2c(ccc3nccc32)[nH]1 | -87.1% (active)
9 | CC/C=C\C[C@H](O)C/C=C1/C(=O)C=C[C@@]1(C)C/C=C\CCCC(=O)OC | 99.1%
10 | CCc1nnc(CNc2ccc(Cl)cc2)o1 | 82.7%
11 | O=C1/C(=C/c2ccc(Cl)cc2)SC(=S)N1CCc1ccc(O)cc1 | 71.4%
12 | COc1ccc(S(=O)(=O)N2CCCCC2)cc1NC(=O)c1[nH]c(C)c2c1CCCCC2=O | 5.25% (active)
13 | CSc1nc(NCCN2CCOCC2)c(C#N)c(-c2cccc([N+](=O)[O-])c2)n1 | 62.8%
14 | COc1ccc(C(=O)COc2ccc(/C=C3\COc4ccc(OC)cc4C3=O)cc2)cc1 | 91.7%
15 | O=S(=O)(Nc1ccc(I)cc1F)c1ccc(-c2cnc(C3CC3)o2)cc1 | 15.4%
16 | OCC(O)c1nc2ccc3[nH]ncc3c2c2c1CCCC2 (stereo not given) | -60.8% (active)
17 | COc1ccc(-n2nc(C)c3c(Nc4ccc(NC(=O)Nc5ccc(Cl)c(C(F)(F)F)c5)cc4)ncnc32)cc1 | -4.71% (active)
18 | O=C(N=Nc1c(O)[nH]c2ccccc12)c1cc(-c2ccccc2)on1 | 53.7%
19 | C=C(C)[C@@H]1CC[C@]2(C(N)=O)CC[C@]3(C)[C@H](CC[C@@H]4[C@@]5(C)C/C(=C/c6ccco6)C(=O)C(C)(C)[C@@H]5CC[C@]43C)[C@@H]12 | 89.5%
20 | CCCCn1c(-c2ccc(C(=O)O/N=C(\N)c3ccc4ccccc4c3)cc2)nc(-c2ccccc2)c1-c1ccccc1 | 23.3%

Row | Compound | growth
21 | OC(c1cc2cc(Cl)c(Cl)cc2c2cc(C(F)(F)F)ccc12)C1CCCCN1 (stereo not given) | -64% (active)
22 | C=C1c2nc3ccccc3n2C=C(c2ccc(OC)cc2)N1Cc1ccccc1 | 109%
23 | Cc1cc(N2CCCCCC2)nc(NC2CCCC(Nc3ccnc4cc(Cl)ccc34)C2)n1 (stereo not given) | -78.7% (active)
24 | Cc1nc2c3c(-c4ccccc4)c(-c4ccccc4)oc3ncn2n1 | 69.9%
25 | COc1ccc(NC2=C(Sc3nc(C)cc(C)n3)C(=O)N(Cc3ccccc3)C2=O)cc1Cl | 84.4% [30 µM]
26 | COc1cc(-c2nc3cc(Cl)c(Cl)cc3[nH]2)ccc1OCC(=O)N=Nc1c(O)[nH]c2ccccc12 | -90% (active)
27 | O=C1NC(=S)N[C@H]1CC(=O)n1cnc2ccccc21 | 69.7%
28 | O=Nc1c(O)c(Cl)cc2ccccc12 | 62%
29 | O=S(=O)(Nc1ccc(NS(=O)(=O)c2ccccc2)c(Cl)c1)c1ccccc1 | 84.9%
30 | Cc1oc(-c2ccc(Cl)cc2Cl)cc1C(=O)Nc1nccs1 | 84.4%
31 | C=C1C(=O)O[C@H]2[C@H]1CC/C(COC(=O)NCc1ccc(OC)c(OC)c1)=C\CC[C@@]1(C)O[C@@H]21 | 58.7%
32 | COc1ccc(C(=O)c2sc3nc4c(c(-c5cccnc5)c3c2N)CCCC4)cc1OC | 56.4%
33 | CCOc1cc2ncc(C#N)c(Nc3ccc(OCc4cccc(F)c4)c(Cl)c3)c2cc1NC(=O)CCCCC1CCSS1 (stereo not given) | 97.8%
34 | Fc1ccc(CNc2cccc3[nH]c(C(F)(F)F)nc23)cc1 | 73.9%
35 | COc1cccc(/C=N/NC(=O)c2ccccc2Nc2ccnc(C(F)(F)F)c2)c1O | 19.6%
36 | CC(=O)Oc1ccc(Cl)cc1CN(C(C)=O)C1CCCCC1 | 93.7%
37 | CCOc1ccc(-n2nc(C(=O)Nc3ccccc3)nc2-c2cc(OC)c(OC)c(OC)c2)cc1 | 35.1%
38 | CC(C)(C)CC(C)(C)c1ccc(OCCOCC[N+](C)(C)Cc2ccccc2)cc1 | -26% (active)
39 | CCc1nc(N)nc(N)c1C#CC(C)c1cc(-c2ccnc(C)c2)c2oc(C)nc2c1 (stereo not given) | -23.2% (active)
40 | COc1cccc2c1C(=O)c1c(O)c3c(c(O)c1C2=O)C[C@](O)(C(=O)CO)C[C@H]3O[C@@H]1C[C@@H](NC(=O)CCCN(C)C2(c3ccc(F)cc3)CC3CCC2C3)[C@H](O)[C@@H](C)O1 (stereo not given in full) | 30%
